Experimental data taken from publication PMC10668032, “Altered binding affinity of SIX1-Q177R correlates with enhanced WNT5A and WNT pathway effector expression in Wilms tumor”.
In all, about 33,000 sequences were measured (“e-score”: median about -0.05, highest 2% from about 0.38 on). The entries come from a sample that favours the highest values as a whole.

What follows are sequences tested against T1, SIX1-Q177R homeodomain (human, UniProt Q15475 108-198, Q177R) (assay: universal protein binding microarray; Universal all-10-mer PBM (8x60K, AMADID 030236), 300 nM GST-tagged protein, Alexa Fluor 488 anti-GST; buffer, salt, pH and temperature not stated (as in Berger); high values mean tight binding). Settings: protein: ivt; tags: N-terminal GST; dsDNA, one strand shown.
T1 sequence: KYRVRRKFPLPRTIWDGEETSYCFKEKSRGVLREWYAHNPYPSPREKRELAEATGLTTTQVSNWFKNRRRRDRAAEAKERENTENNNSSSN
How it was run: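 Homeodomains carrying a GST tag were produced by in vitro transcription/translation, then quantified by anti-GST western blot against a recombinant GST standard curve. Duplicate applications at 300 nM final concentration were made to universal 'all 10-mer' protein binding microarrays in 8×60K format. The Universal PBM Analysis Suite was used to express binding as 8-mer E-scores.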

Row | Sequence | binding signal
1 | CCGGGTCA | 0.285 ± 0.0196 E-score
2 | ACACACCA | 0.415 ± 0.0235 E-score
3 | CGAGGAAC | 0.197 ± 0.0457 E-score
4 | CGGGGTAA | 0.235 ± 0.0071 E-score
5 | GGGGTGAA | 0.154 ± 0.0542 E-score
6 | CGGTGTAC | 0.4872 ± 0.00266 E-score
7 | GGTGACAC | 0.4718 ± 0.00406 E-score
8 | CGGTGTTC | 0.476 ± 0.00165 E-score
9 | GACACACA | 0.334 ± 0.044 E-score
10 | AACGACAC | 0.4466 ± 0.00332 E-score
11 | GGGGTCAC | 0.29 ± 0.0253 E-score
12 | AGCACCAC | 0.272 ± 0.00962 E-score
13 | ACACTGAC | 0.381 ± 0.0072 E-score
14 | ACCGACCC | 0.192 ± 0.0372 E-score
15 | ACGTAACA | 0.199 ± 0.0228 E-score
16 | ATACGGTG | 0.276 ± 0.0116 E-score
17 | CTGTTACA | 0.238 ± 0.0173 E-score
18 | TGTCGTAA | 0.163 ± 0.00414 E-score
19 | CCGTGGTA | 0.166 ± 0.0401 E-score
20 | ACTCCTCT | 0.174 ± 0.0278 E-score
21 | CATTTACA | 0.267 ± 0.0374 E-score
22 | ACCTCGTG | 0.208 ± 0.00536 E-score
23 | GGGGATCA | 0.275 ± 0.0112 E-score
24 | AATGGTGT | 0.4746 ± 0.00144 E-score
25 | TAGTATCA | 0.221 ± 0.0229 E-score

Row | Sequence | binding signal
26 | GGGTTTCA | 0.15 ± 0.00187 E-score
27 | CAACACTC | 0.36 ± 0.00549 E-score
28 | ACCCTAAC | 0.154 ± 0.00793 E-score
29 | AAACACTA | 0.298 ± 0.0405 E-score
30 | TAACGCCA | 0.16 ± 0.00152 E-score
31 | AGGTTACA | 0.182 ± 0.0252 E-score
32 | GACACGCA | 0.416 ± 0.0252 E-score
33 | CACACGCG | 0.296 ± 0.0321 E-score
34 | CACGGAAA | 0.188 ± 0.0559 E-score
35 | ACACTTAG | 0.355 ± 0.0376 E-score
36 | GGTGATAC | 0.313 ± 0.00834 E-score
37 | CCTGTGTC | 0.229 ± 0.0614 E-score
38 | AATGGGTG | 0.281 ± 0.0496 E-score
39 | CCCCCGTA | 0.155 ± 0.0244 E-score
40 | ACCAAGAG | 0.213 ± 0.0142 E-score
41 | GGACACAA | 0.18 ± 0.117 E-score
42 | ACACCAAT | 0.473 ± 0.00609 E-score
43 | CCTACACA | 0.18 ± 0.0508 E-score
44 | ACCTGGAG | 0.222 ± 0.0157 E-score
45 | CACTTACG | 0.206 ± 0.0274 E-score
46 | GACACACC | 0.422 ± 0.0192 E-score
47 | CCATACAC | 0.3962 ± 0.00378 E-score
48 | GTAGTACA | 0.277 ± 0.0241 E-score
49 | CCCCCGCC | 0.228 ± 0.0364 E-score
50 | CCACCCGG | 0.201 ± 0.0191 E-score

Row | Sequence | binding signal
51 | ATATATAC | 0.154 ± 0.00578 E-score
52 | CACACCGC | 0.412 ± 0.0184 E-score
53 | ACGACTCC | 0.309 ± 0.0346 E-score
54 | AGGTGCAC | 0.264 ± 0.00684 E-score
55 | ACCCCAAC | 0.237 ± 0.00988 E-score
56 | CACCGATG | 0.32 ± 0.0273 E-score
57 | CACTCGGC | 0.237 ± 0.0125 E-score
58 | CCCGCTGA | 0.159 ± 0.0401 E-score
59 | GAGTGTCC | 0.406 ± 0.00513 E-score
60 | AGGTGTGG | 0.371 ± 0.0242 E-score
61 | ACACTGGA | 0.3915 ± 0.0011 E-score
62 | GTATCAAC | 0.256 ± 0.0174 E-score
63 | CGATACCG | 0.233 ± 0.0113 E-score
64 | AACACCTT | 0.452 ± 0.0164 E-score
65 | ACCCCCCC | 0.31 ± 0.0449 E-score
66 | AGTGTTCC | 0.334 ± 0.0173 E-score
67 | CGACACAA | 0.201 ± 0.104 E-score
68 | AGTGTATA | 0.359 ± 0.0244 E-score
69 | ACCTTCCT | 0.264 ± 0.0494 E-score
70 | CCCTCGGA | 0.19 ± 0.012 E-score
71 | ACCACGGA | 0.178 ± 0.0145 E-score
72 | CTGCACCC | 0.209 ± 0.0458 E-score
73 | CTCGTACA | 0.17 ± 0.0125 E-score
74 | CACGAAAC | 0.152 ± 0.0288 E-score
75 | GTGGTGTA | 0.481 ± 0.00765 E-score

Row | Sequence | binding signal
76 | CACACCTA | 0.333 ± 0.00896 E-score
77 | AGGGGACA | 0.179 ± 0.0364 E-score
78 | ATTCGGGG | 0.1763 ± 0.00138 E-score
79 | ACATGGTG | 0.33 ± 0.0163 E-score
80 | CCCCCTTC | 0.2098 ± 0.000417 E-score
81 | GATAACAC | 0.4333 ± 0.00385 E-score
82 | GGGTGCAA | 0.261 ± 0.0357 E-score
83 | CAGTACAC | 0.433 ± 0.00665 E-score
84 | CACGACCG | 0.225 ± 0.0274 E-score
85 | GCTGTGGA | 0.17 ± 0.0188 E-score
86 | GCACCGTA | 0.201 ± 0.0112 E-score
87 | ATGGGTGC | 0.154 ± 0.0381 E-score
88 | AACAAGGG | 0.177 ± 0.0185 E-score
89 | TGTCCTAA | 0.241 ± 0.0454 E-score
90 | AGAAACGG | 0.152 ± 0.0193 E-score
91 | ACCATGAA | 0.1618 ± 0.00147 E-score
92 | GGTGTGAC | 0.435 ± 0.0199 E-score
93 | GTGTTACA | 0.4422 ± 0.00139 E-score
94 | ATAGGTAC | 0.166 ± 0.021 E-score
95 | ACACTCTC | 0.3915 ± 0.00342 E-score
96 | AAGACCCC | 0.172 ± 0.0514 E-score
97 | CGGTATCA | 0.312 ± 0.00867 E-score
98 | ATGACACA | 0.275 ± 0.0196 E-score
99 | CAGTCACA | 0.1706 ± 0.000283 E-score
100 | ATTATACA | 0.165 ± 0.0294 E-score

Row | Sequence | binding signal
101 | AACACCGC | 0.47579 ± 0.000382 E-score
102 | CCGGAGTA | 0.227 ± 0.00414 E-score
103 | GGGTCATA | 0.237 ± 0.0329 E-score
104 | ATGTGTCA | 0.253 ± 0.0258 E-score
105 | TAACACCA | 0.477 ± 0.00686 E-score
106 | CTCGGACA | 0.171 ± 0.0363 E-score
107 | GGTATCTA | 0.216 ± 0.0361 E-score
108 | GACGACCC | 0.158 ± 0.0499 E-score
109 | CACGGAGG | 0.222 ± 0.0241 E-score
110 | CCCCCCAG | 0.162 ± 0.0223 E-score
111 | ACGCTACA | 0.161 ± 0.0151 E-score
112 | AGCACCCC | 0.295 ± 0.0259 E-score
113 | AGGCGTAC | 0.221 ± 0.0327 E-score
114 | CTGTGTAC | 0.229 ± 0.0232 E-score
115 | GGCGTCAA | 0.177 ± 0.0347 E-score
116 | GGAGTAAA | 0.222 ± 0.0733 E-score
117 | AACGTGTC | 0.3481 ± 0.00176 E-score
118 | CCCTCTGA | 0.153 ± 0.0264 E-score
119 | GGATACAC | 0.424 ± 0.00693 E-score
120 | CAAGGACA | 0.194 ± 0.0363 E-score
121 | CACGGATC | 0.279 ± 0.0122 E-score
122 | GCACCCAA | 0.154 ± 0.0464 E-score
123 | ACGCTGGG | 0.154 ± 0.0213 E-score
124 | CACGACTA | 0.22 ± 0.0605 E-score
125 | ACGCCACC | 0.194 ± 0.00825 E-score

Row | Sequence | binding signal
126 | ACTCCATA | 0.2012 ± 0.000827 E-score
127 | AACTCACA | 0.174 ± 0.0813 E-score
128 | CAACCCCC | 0.242 ± 0.0559 E-score
129 | GTGTCGGA | 0.454 ± 0.0132 E-score
130 | CCGGTTAC | 0.1852 ± 0.000205 E-score
131 | CACCCCTC | 0.3928 ± 0.00375 E-score
132 | CCGACGCC | 0.154 ± 0.0342 E-score
133 | GAAGGACA | 0.176 ± 0.0303 E-score
134 | CACCGCCG | 0.375 ± 0.0128 E-score
135 | ACACCCAT | 0.458 ± 0.00543 E-score
136 | GAGTATCC | 0.199 ± 0.0139 E-score
137 | CGTGTCTA | 0.405 ± 0.0182 E-score
138 | ACCGCGTG | 0.246 ± 0.00416 E-score
139 | GACAACAC | 0.386 ± 0.0047 E-score
140 | TACGGACA | 0.168 ± 0.019 E-score
141 | AGACACCA | 0.458 ± 0.0134 E-score
142 | AAGCGACA | 0.229 ± 0.0424 E-score
143 | ACCACACT | 0.2703 ± 0.00247 E-score
144 | CACGAACA | 0.25 ± 0.0125 E-score
145 | GAAGCACC | 0.238 ± 0.00424 E-score
146 | CGGAACCC | 0.234 ± 0.0277 E-score
147 | GAGTCATA | 0.184 ± 0.0258 E-score
148 | TACACCGA | 0.4853 ± 0.00441 E-score
149 | CCGGTGCG | 0.179 ± 0.0475 E-score
150 | ACACAGGT | 0.252 ± 0.0297 E-score

Row | Sequence | binding signal
151 | CACTCTCG | 0.288 ± 0.0157 E-score
152 | CGCCGTAC | 0.178 ± 0.00701 E-score
153 | ACCCCGGA | 0.299 ± 0.00931 E-score
154 | AGGGATCC | 0.212 ± 0.0252 E-score
155 | GGGGTCGA | 0.298 ± 0.0393 E-score
156 | AAGCACAC | 0.276 ± 0.0054 E-score
157 | ATACACAC | 0.315 ± 0.0133 E-score
158 | GCGTGATA | 0.173 ± 0.0569 E-score
159 | CACTGGTA | 0.3128 ± 0.00191 E-score
160 | CCGCGAAA | 0.167 ± 0.0237 E-score
161 | ACAACACG | 0.358 ± 0.0104 E-score
162 | CGACTCCA | 0.275 ± 0.014 E-score
163 | CACCCTGG | 0.315 ± 0.016 E-score
164 | TCTTAACA | 0.202 ± 0.0606 E-score
165 | CCACCCCG | 0.246 ± 0.0156 E-score
166 | ATTCGCAA | 0.162 ± 0.0131 E-score
167 | GAGAACAC | 0.3811 ± 0.000742 E-score
168 | GAATAACA | 0.151 ± 0.00831 E-score
169 | CTAAAACA | 0.211 ± 0.0343 E-score
170 | CACCACTA | 0.3486 ± 0.00204 E-score
171 | TGTAGAAA | 0.225 ± 0.0216 E-score
172 | CGCACCCA | 0.193 ± 0.0349 E-score
